The values that follow come from PubChem BioAssay.

The term inhibition denotes the relative decrease from the control value, in per cent.

Activity calls are given as the source filed them.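 The calls were made as follows, unless noted: active = fluorescence slope after compound addition differing from the mean of all screened samples at 99.7% confidence, in either direction; inactive = the rest.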

Experiment [1] in a line: inhibitors of TNFa-induced NFkB p65 translocation, primary screen, imaging, HUVEC, MLSMR starter and 10KST1 sets (AID 438;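 active = inhibition above 20% together with a positive visual image hit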;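 also: compound added about 3h40 before a 20 min TNFalpha stimulation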;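 as to inhibition: signal is the nuclear over cytoplasmic p65 intensity ratio per well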). The settings on record: HUVEC TNFa-induced p65 nuclear translocation; cell count: measured here: nuclei count (cytotoxicity indicator), at 2.08 µM; inhibition: at 2 µM, stronger effect = higher value, 0% TNFa-plus-vehicle, 100% no-TNFa wells.
Experiment [2] can be described thus: reduction of polyQ htt aggregates in cells – imaging, exon1htt(103Q)mCFP cells, high-content imaging, primary screen (AID 483;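 active = visual image review flags a hit and inhibition of aggregation exceeds 20%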;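 also: compound exposure lasted 3 days before fixation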;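 as to nuclei count: percent of the per-plate median nuclei count of sample wells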). As to conditions: exon1htt(103Q)mCFP cell line, aggregate imaging, at 2 µM; inhibition of aggregation: stronger effect = higher value; nuclei count: measured here: cell count, toxicity.
The nature of experiment [3]: endothelial E-selectin expression blockers – imaging, HUVEC, immunofluorescence, MLSMR starter and 10KST1 sets, primary screen (AID 487;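 active = visually confirmed hit in the image check and inhibition above 20%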;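 as to inhibition: signal is fraction of cell area covered by stained E-selectin grains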;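 as to nuclei count: 100% = median nuclei count of all wells on the same plate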). As to conditions: HUVEC TNFalpha-induced E-selectin immunofluorescence imaging, at 2 µM; inhibition: stronger effect = higher value; nuclei count: measured here: cell number, toxicity.
Experiment [4] is described as follows: Primary imaging screen for DUSP6 inhibitors that restore phospho-Erk in transfected HeLa cells, chemical complementation (AID 609;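 active = compounds giving at least 50% inhibition in the cell-based MKP-3 phosphatase rescue imaging test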;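 as to inhibition: phospho-Erk level distribution per well compared with pooled transfected vehicle control wells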). The settings on record: HeLa MKP-3 transfected, phospho-Erk imaging KS statistic, at 10 µM, cells stimulated with TPA for 15 min.
The target of experiment [5] is Dual specificity protein phosphatase 6 (Homo sapiens) (UniProt Q16828). The experiment is described as above. As to conditions: HeLa MKP-3 transfected, phospho-Erk imaging KS statistic; at 10 µM; stronger effect = higher value; cells stimulated with TPA for 15 min.
The target of experiment [6] is Voltage-gated potassium channel subunit beta-2 (Rattus norvegicus) (UniProt P62483). The experiment is described as follows: inhibitors of rat Kvbeta2 reductase activity – biochemical, NADPH fluorescence, primary screen (AID 622;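 active = fluorescence slope higher than the sample average by over 3 SD, cut at about -0.22 in these data, passing the limit was not always enough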;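 also: slope of raw intensity against log time taken from 70 to 1610 s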). As to conditions: recombinant KvBeta, 4-cyanobenzaldehyde reduction, at 10 µM, stronger effect = higher value.
Experiment [7] shares this target. The experiment is described as follows: enhancers of rat Kvbeta2 NADPH turnover – biochemical, NADPH fluorescence, primary screen (AID 623;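 active = NADPH fluorescence slope more negative than the mean of all samples by about 3 SD, 99.7% confidence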;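 also: fluorescence intensity change per second fitted from 20 to 320 s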). The settings on record: Recombinant KvBeta, NADPH fluorescence decrease slope, 10 min; at 10 µM; stronger effect = lower value.
The target of experiment [8] is Alpha-2C adrenergic receptor (Homo sapiens) (UniProt P18825). In words: compounds altering alpha2C-coupled GIRK flux – cell-based, HEK293 alpha2C/GIRK1/2, thallium flux, primary screen (AID 624).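 Also: slope of fluorescence ratio to pre-addition baseline per second over 15 to 24 s.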 As to conditions: thallium flux BTC fluorescence, at 10 µM, actives lie on both sides.
Experiment [9] is described as follows: inhibitors of larval lipid processing in zebrafish, primary screen, whole organism, PED6 fluorescence, gall bladder and intestine (AID 686;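 active = a full or partial loss of lipid-probe fluorescence in the fish gall bladder, intestine or both, judged by eye; inactive = no fluorescence loss, or compound toxic to the fish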;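 also: larvae 5 to 7 days old with five fish per well; signal comes from phospholipase A2 cleavage of quenched PED6 carried via bile; overnight exposure to compound and PED6 before scoring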). The settings on record: Zebrafish larvae PED6 lipid processing, fluorescence scoring; screened at 20 µM (by protocol).
Experiment [10] can be described thus: loss of swimming-algae plug formation – whole organism, Chlamydomonas reinhardtii, WT vs cilia-less mutant, absorbance, 96-well, primary screen (AID 463189;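 active = inhibition at or above 50% relative to wild type and mutant plate controls; inactive = inhibition below 50%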;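 also: 0% = wild type cc124 cells in DMSO and 100% = ciliumless bld1 mutant cells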). As to conditions: Chlamydomonas reinhardtii gravitaxis, OD600 absorbance, 2 days; at 10 µM; stronger effect = higher value.
Experiment [11] is described as follows: blockers of RIG-like receptor reporter activation – cell-based, Sendai virus stimulus, luciferase, 10K MLSCN set, TLR/RLR signaling modifier project, primary screen (AID 602276;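 active = inhibition at or above 50% at 10 µM; inactive = inhibition below 50%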;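 also: firefly luciferase from ISG56 promoter only with Renilla not read in this screen; 0% = Sendai virus plus DMSO and 100% = medium plus DMSO without virus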). The settings on record: HEK293 RL24 IRF3 luciferase reporter, at 10 µM, stronger effect = higher value. Background: Reporter assays use an easily measured gene product as a stand-in for the process of interest.

A short description of experiment [12]: TLR3 IRF3 reporter activation blockers – cell-based, poly I:C stimulus, luciferase, 10K MLSCN set, primary screen (AID 602277;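 active = inhibition of the reporter signal at or above 50%; inactive = inhibition below 50%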). As to conditions: HEK293-TLR3 RL24 IRF3 luciferase reporter, at 10 µM, stronger effect = higher value.
Where [13] appears, read: measured here: cell density z-score.
The mark [14] stands for this setting: measured here: nuclear c-Myc green intensity z-score.
Setting [15] is: measured here: nuclear pErk red intensity z-score, stronger effect = higher value.

Chain of Voltage-gated potassium channel subunit beta-2 (Rattus norvegicus) (P62483 whole entry, looked up): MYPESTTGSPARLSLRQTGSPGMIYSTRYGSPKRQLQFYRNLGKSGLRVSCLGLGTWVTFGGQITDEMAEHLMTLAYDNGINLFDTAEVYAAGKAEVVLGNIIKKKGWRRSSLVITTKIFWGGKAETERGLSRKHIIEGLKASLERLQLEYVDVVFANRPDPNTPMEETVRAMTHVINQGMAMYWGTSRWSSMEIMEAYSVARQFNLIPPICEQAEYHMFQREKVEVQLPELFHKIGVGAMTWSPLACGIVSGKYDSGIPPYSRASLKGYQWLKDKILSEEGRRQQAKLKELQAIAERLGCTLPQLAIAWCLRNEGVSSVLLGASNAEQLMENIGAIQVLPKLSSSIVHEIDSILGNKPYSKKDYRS
Chain of Dual specificity protein phosphatase 6 (Homo sapiens) (Q16828 whole entry, looked up): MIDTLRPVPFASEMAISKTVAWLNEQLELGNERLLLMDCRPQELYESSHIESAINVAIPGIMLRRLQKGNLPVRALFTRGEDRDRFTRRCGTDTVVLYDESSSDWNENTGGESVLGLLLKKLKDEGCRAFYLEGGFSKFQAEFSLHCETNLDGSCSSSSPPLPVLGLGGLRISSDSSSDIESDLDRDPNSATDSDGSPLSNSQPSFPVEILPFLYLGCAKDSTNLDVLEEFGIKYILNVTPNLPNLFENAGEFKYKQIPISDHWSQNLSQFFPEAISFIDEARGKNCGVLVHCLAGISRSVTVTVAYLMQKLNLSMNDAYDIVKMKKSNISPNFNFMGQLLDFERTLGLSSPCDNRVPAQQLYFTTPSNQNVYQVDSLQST
Chain of Alpha-2C adrenergic receptor (Homo sapiens) (P18825 whole entry, looked up): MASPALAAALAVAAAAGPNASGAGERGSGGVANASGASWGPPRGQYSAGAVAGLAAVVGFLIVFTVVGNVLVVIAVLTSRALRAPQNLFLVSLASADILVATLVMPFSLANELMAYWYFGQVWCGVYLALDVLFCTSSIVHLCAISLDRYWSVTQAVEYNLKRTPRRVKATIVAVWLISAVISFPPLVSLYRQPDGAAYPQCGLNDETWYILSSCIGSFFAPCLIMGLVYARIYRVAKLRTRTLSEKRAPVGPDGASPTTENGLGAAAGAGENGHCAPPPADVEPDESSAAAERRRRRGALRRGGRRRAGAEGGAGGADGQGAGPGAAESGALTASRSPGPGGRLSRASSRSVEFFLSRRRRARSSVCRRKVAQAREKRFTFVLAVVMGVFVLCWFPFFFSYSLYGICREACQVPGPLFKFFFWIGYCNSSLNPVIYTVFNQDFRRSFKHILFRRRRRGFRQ

As to `CCSC(SCC)[C@H](O)[C@@H](O)[C@H](O)[C@H](O)CO`, the cell count in [1] was determined as 619. Besides, the inhibition in experiment [1] was -2.2% (inactive); in experiment [3], -75.4% (inactive); in experiment [5], -4.44% (inactive); in [10], -8.68% (inactive); in experiment [11] it was 10.6% (inactive); in experiment [12] it was 28.3% (inactive). Moreover, the inhibition of aggregation in experiment [2] was -0.2% (inactive). The results for the nuclei count in experiment [2] and in [3] were 107% and 116%, respectively. Moreover, the z-score is -0.857 in experiment [4] (setting [13]), -0.361 in experiment [4] (setting [14]) and -0.437 in experiment [4] (setting [15]). Besides, in experiment [6], the fluorescence slope was -0.451 (inactive). In addition, in experiment [7], the NADPH fluorescence slope was 1.5e-05 (inactive). Further, the slope in experiment [8] is 0.00559 (inactive). In addition, the compound was classed as inactive in [9].
As for `COC(=O)C1=C(N)Oc2cc(C)[nH]c(=O)c2C1c1ccncc1` (stereo not given), the cell count in [1] turned out to be 415. In addition, the inhibition in experiment [1] was -3.5% (inactive); in experiment [3] it was -70.4% (inactive); in [5], 11.4% (inactive); in experiment [10], 35.9% (inactive); in experiment [11], 22.8% (inactive); in experiment [12], 38.8% (inactive). Also, the inhibition of aggregation in [2] is 5.1% (inactive). Further, the nuclei count in experiment [2] worked out at 99.8%; in [3], 132%. Further, the z-score in experiment [4] (setting [13]) was 1.07; in experiment [4] (setting [14]), -0.647; in experiment [4] (setting [15]), -1.1. Also, in experiment [6], the fluorescence slope was -0.45 (inactive). Further, in experiment [7], the NADPH fluorescence slope was -0.000119 (inactive). Further, the slope in experiment [8] was 0.00625 (inactive). The outcome in [9] was inactive.
On to `COc1cccc(Cn2c(Oc3ccccc3)nc3c2c(=O)n(C)c(=O)n3C)c1`, for which the cell count in experiment [1] worked out at 373. Moreover, the inhibition was -4.8% (inactive) in [1]; -67.3% (inactive) in experiment [3]; 1.04% (inactive) in experiment [5]; 8.33% (inactive) in experiment [10]; 19.3% (inactive) in experiment [11]; 10.3% (inactive) in experiment [12]. In [2], the inhibition of aggregation is 17.7% (inactive). Moreover, the nuclei count in experiment [2] turned out to be 87.9%; in experiment [3] it was 150%. The z-score in [4] (setting [13]) is -0.332; in [4] (setting [14]) it was -0.584; in experiment [4] (setting [15]) it was 0.142. In experiment [6], the fluorescence slope is -0.369 (inactive). Besides, the NADPH fluorescence slope in [7] is -2.2e-05 (inactive). Besides, the slope in [8] was 0.00481 (inactive). Further, in experiment [9], the compound was called inactive.
In the case of `C=C1[C@@H](C)C2[C@H](Cc3ccccc3)NC(=O)[C@]23OC(=O)CC[C@H](O)CCC[C@H](C)C/C=C/[C@H]3[C@@H]1O` (stereo not given in full), the cell count in [1] is 573. Also, the inhibition in [1] is -22.6% (inactive); in experiment [3] it was -47.4% (inactive); in [5], 5.42% (inactive); in experiment [10], -3.13% (inactive); in experiment [11], 7.56% (inactive); in [12], 45.8% (inactive). In [2], the inhibition of aggregation was 25.7% (inactive). Moreover, the nuclei count was 42.3% in experiment [2] and 104% in experiment [3]. The figures for the z-score in experiment [4] (setting [13]), in experiment [4] (setting [14]) and in experiment [4] (setting [15]) were -1.85, 0.937 and 1.72, respectively. Further, the fluorescence slope in experiment [6] was -0.464 (inactive). In addition, in [7], the NADPH fluorescence slope was -6.3e-05 (inactive). In addition, in experiment [8], the slope is 0.00486 (inactive). Moreover, the compound was classed as inactive in [9].
Consider `COc1cccc(OC)c1OCCN1CCN(C(=O)c2ccco2)CC1`, for which the cell count in experiment [1] stood at 361. Further, the inhibition was -3.1% (inactive) in experiment [1]; -24.8% (inactive) in experiment [3]; 13.2% (inactive) in experiment [5]; -8.27% (inactive) in experiment [10]; 11.8% (inactive) in experiment [11]; 17.9% (inactive) in [12]. The inhibition of aggregation in experiment [2] is 10.7% (inactive). Further, the nuclei count in experiment [2] turned out to be 104%; in experiment [3] it was 102%. The z-score in experiment [4] (setting [13]) is 0.154; in [4] (setting [14]), 0.0392; in [4] (setting [15]), -1.87. The fluorescence slope in experiment [6] was -0.538 (inactive). For the same compound, in experiment [7], the NADPH fluorescence slope is -6.4e-05 (inactive). Besides, the slope in experiment [8] is 0.00433 (inactive). Also, in experiment [9], the compound was called inactive.
